# In ChEMBL document CHEMBL3433997, “St. Jude Leishmania screening dataset” (2016):
# Assays:
# Format in all cases: functional
# [1] = target: Solute carrier family 2, facilitated glucose transporter member 1 (Homo sapiens) (UniProt P11166); assay: ST_JUDE_LEISH: Cytotoxicity at 2uM final concentration against transgenic Leishmania Mexicana promastigotes LmGLUT1 that are glucose transport deficient and complemented with the human glucose transporter GLUT1. Activity is measured by DNA content using SYBR green in vitro
# [2] = target: Hexose transporter 1 (Plasmodium falciparum) (UniProt O97467); assay: ST_JUDE_LEISH: Cytotoxicity at 2uM final concentration against transgenic Leishmania Mexicana promastigotes LmPfHT that are glucose transport deficient and complemented with the Plasmodium falciparum hexose transporter. Activity is measured by DNA content using SYBR green in vitro
# [3] = target: Glucose transporter (Leishmania mexicana) (UniProt O61059); assay: ST_JUDE_LEISH: Cytotoxicity at 2uM final concentration against transgenic Leishmania Mexicana promastigotes LmGT2 that are glucose transport deficient and complemented with the L. Mexicana glucose transporter 2. Activity is measured by DNA content using SYBR green in vitro
# Sequence of Solute carrier family 2, facilitated glucose transporter member 1 (Homo sapiens) (P11166 whole entry): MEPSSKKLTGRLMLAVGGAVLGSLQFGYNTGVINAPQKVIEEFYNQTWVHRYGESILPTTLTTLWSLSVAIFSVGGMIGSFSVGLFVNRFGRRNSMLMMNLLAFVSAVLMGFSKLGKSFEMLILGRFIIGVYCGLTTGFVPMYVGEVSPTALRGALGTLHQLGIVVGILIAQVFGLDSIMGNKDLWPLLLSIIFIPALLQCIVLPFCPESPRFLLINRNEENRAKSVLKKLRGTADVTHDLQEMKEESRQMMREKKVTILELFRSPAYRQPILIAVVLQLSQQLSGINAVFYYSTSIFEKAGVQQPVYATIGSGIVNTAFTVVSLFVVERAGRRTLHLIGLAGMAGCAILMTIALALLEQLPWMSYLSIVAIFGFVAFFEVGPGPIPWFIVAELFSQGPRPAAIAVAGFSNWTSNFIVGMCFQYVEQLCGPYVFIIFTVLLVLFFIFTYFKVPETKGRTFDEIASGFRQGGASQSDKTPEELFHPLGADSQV
SMILES,inhibition [1],inhibition [2],inhibition [3]
NCCCCc1c(-c2ccc(Cl)c(Cl)c2)[nH]c2ccc(Cl)cc12,-2.7%,-1.68%,-3.34%
CCc1cn2c3c(cc(C(=O)N[C@@H](Cc4ccccc4)[C@H](O)CNC4CCCCC4)cc13)N(C)S(=O)(=O)C2,2.09%,2.23%,2.69%
O=C1C(c2ccccc2)=C(Nc2ccc(Cl)cc2)c2ccccc21,1.6%,1.45%,2.61%
COc1ccc(CNc2ncnc3c2[nH]c2ccc(F)cc23)cc1,7.12%,7.69%,4.52%
c1ccc(C(c2ccccc2)N2CCC(NCc3ccc(OCCCN4CCCCC4)cc3)CC2)cc1,8.52%,11.3%,10.7%
O=C(NC1CC1)c1ccc(N2CCCCN2CCc2ccccc2)c(C(F)(F)F)c1,10.5%,19.8%,5.87%
COc1cccc(NC(=O)Nc2ccc(-c3oc(C(=O)NCC(c4ccccc4)N(C)C)cc3-c3ccncc3)cc2)c1 (stereo unspecified),5.08%,3.73%,3.18%
C[C@H](NC(=O)c1c(CN2CCC(N3CCCCC3=O)CC2)c(-c2cccs2)nc2ccccc12)C1CCCCC1,4.3%,0.29%,0.41%
Cc1ccc2c(=O)c3cc(C)ccc3[nH]c2c1,3.4%,0.93%,0.54%
N=C1c2ccccc2CN1CC(=O)c1ccc(Cl)c(Cl)c1,0.66%,2.37%,2.53%
CC(C)N1CCC(N(Cc2ccc(-c3ccc(C(F)(F)F)cc3)cc2)C(=O)Cn2c(CCc3cccc(F)c3F)cc(=O)c3cn(C)nc32)CC1,10.3%,8.4%,13%
COc1ccc(NC(=O)CCNc2cc(C)nc(NCCc3ccccc3)n2)cc1,4.71%,4.04%,2.42%
